Records with an inconclusive call do not appear. A call without a number means that no potency is given here. The source made the active and inactive calls. Unless noted, the call rests on the fitted dose curve; in most records, active means well fitted curve in the direction sought with a large enough effect; inconclusive means small, poorly fitted or top-dose-only effect, or another doubt; inactive means no such curve, though single readings can be large; an effect the other way counts as inactive or inconclusive.
How the values were obtained:
[1] = qHTS assay for measurement of the activity of small molecule inhibitors on Zika virus induced Caspase-3 activity in human iPSC derived neural progenitor cells (hNPCs) (AID 1224857); further: nearly all actives have a fitted effect of over 65% in size
Summary of the method: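 Cells were plated at 350 per well and grown 16 to 20 hours. Compound pretreatment lasted one hour, after which ZIKV (2 FFU/cell) was added for 6 hours. Percent inhibition was normalized between uninfected and infected controls.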

[2] = qHTS assay for measurement of the activity of small molecule inhibitors on Zika virus induced Caspase-3 activity in human astrocytoma cells (AID 1224859)
Summary of the method: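 Percent inhibition of virus-induced caspase-3/7 signal is calculated against uninfected and ZIKV-infected control cells. Cells are SNB-19, infected at 2 FFU/cell for 6 h after 1 h compound exposure.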

[3] = NS1 protein of Zika virus - qHTS assay to identify small molecule inhibitors in human HEK 293 cells (AID 1347053); further: series mostly up to about 46 µM; nearly all actives have a fitted effect of over 55% in size
Summary of the method: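 Inhibition of NS1 expression was scored in HEK 293 cells given compound 1 h ahead of MR766 virus (MOI = 0.5). Following 24 h at 37 C, two anti-NS1 antibodies generated a TR-FRET signal, scaled between uninfected and infected controls.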

[4] = qHTS of pediatric cancer cell lines to identify multiple opportunities for drug repurposing: Primary screen for TC32 cells (AID 1347089); further: nearly all actives have a fitted effect of over 60% in size
Summary of the method: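 A viability screen of TC32 cells was run over 48 h, with primary MIPE doses spanning 0.78 nM–46 µM and NPC doses 0.59 nM–46 µM. ATP luminescence (CellTiter-Glo) served as the read-out.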

[5] = qHTS of pediatric cancer cell lines to identify multiple opportunities for drug repurposing: Primary screen for DAOY cells (AID 1347090); further: series mostly up to about 46 µM; nearly all actives have a fitted effect of over 55% in size
Summary of the method: (§1)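 Viability measured as metabolically active cells via CellTiter-Glo luminescence following 48 hours of compound exposure, 11-point dilutions in confirmatory testing. 500-1,000 cells/well plated 5 hours before dosing; controls were DMSO and 2.3 µM bortezomib.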

[6] = qHTS of pediatric cancer cell lines to identify multiple opportunities for drug repurposing: Primary screen for A673 cells (AID 1347092); further: nearly all actives have a fitted effect of over 45% in size
Summary of the method: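 Titration-based qHTS on A673 cells: MIPE compounds spanned 11 points (0.78 nM to 46 µM final), NPC compounds 8 points (0.59 nM to 46 µM final). Viability after 48 h was measured by ATP luminescence.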

[7] = qHTS of pediatric cancer cell lines to identify multiple opportunities for drug repurposing: Primary screen for SK-N-MC cells (AID 1347093); further: potency means the concentration at half of the fitted maximal effect
Summary of the method: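 Metabolically active cells were quantified by ATP-dependent luminescence (CellTiter-Glo, 15 min at room temperature) following 48 h treatment. Cells had been plated at 500-1,000 per well and settled for 5 h beforehand.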

[8] = qHTS of pediatric cancer cell lines to identify multiple opportunities for drug repurposing: Primary screen for BT-37 cells (AID 1347094); further: series mostly up to about 57 µM
Summary of the method: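 Plated cells (500-1,000 per well, growth media) were allowed to settle for 5 hours, treated with compound dilutions for 48 hours, then lysed with CellTiter-Glo for 15 min at room temperature before luminescence reading.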

[9] = qHTS of pediatric cancer cell lines to identify multiple opportunities for drug repurposing: Primary screen for SJ-GBM2 cells (AID 1347091)
Summary of the method: as §1

[10] = molecular target: T1, Tyrosine-protein phosphatase non-receptor type substrate 1 (Homo sapiens) + Leukocyte surface antigen CD47 (Homo sapiens) (UniProt P78324+Q08722); assay: CD47-SIRPalpha protein protein interaction - LANCE assay qHTS validation (AID 1347057; active means well fitted curve in the direction sought with a large enough effect in the signal ratio, with a control signal flat, not every such curve was filed as active; the % refers to the signal ratio; further: series mostly up to about 38 µM)
Summary of the method: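 First, His-tagged CD47 and Eu-labelled anti-His antibody met the compound for 30 min; next, site-specifically biotinylated SIRPalpha was added for 30 min; finally streptavidin-APC was added before reading the TR-FRET ratio.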

[11] = molecular target: T1, Tyrosine-protein phosphatase non-receptor type substrate 1 (Homo sapiens) + Leukocyte surface antigen CD47 (Homo sapiens); assay: CD47-SIRPalpha protein protein interaction - HTRF assay qHTS validation (AID 1347058; active means well fitted curve in the direction sought with a large enough effect in the signal ratio, not every such curve was filed as active; the % refers to the signal ratio;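 further: recombinant soluble extracellular CD47 with His tag and biotinylated SIRPalpha domains; series mostly up to about 38 µM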)
Summary of the method: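 TR-FRET read (Ch1/Ch2 ratio) of soluble extracellular CD47 and Avi-biotinylated SIRPalpha domains in PBS pH 7.4 with 0.05% IGEPAL; 7-point compound titration. Sequential 30 min room-temperature steps; non-biotinylated SIRPalpha as control inhibitor.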

[12] = molecular target: T1, Tyrosine-protein phosphatase non-receptor type substrate 1 (Homo sapiens) + Leukocyte surface antigen CD47 (Homo sapiens); assay: CD47-SIRPalpha protein protein interaction - Alpha assay qHTS validation (AID 1347059);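 further: bead proximity luminescence from CD47 binding SIRPalpha after compound preincubation with SIRPalpha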
Summary of the method: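 Biotinylated Avi-tagged SIRPalpha (25 nM) preincubated 30 min with compound, then His-tagged CD47 (12.5 nM) added 30 min; AlphaScreen with Ni-NTA acceptor and streptavidin donor beads. PBS pH 7.4, 0.05% IGEPAL, room temperature; 7-point titrations.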

[13] = molecular target: Parathyroid hormone/parathyroid hormone-related peptide receptor (Homo sapiens) (UniProt Q03431); assay: qHTS for PTHR1 Agonists: Optimization Screen against the NCGC LOPAC library (AID 1347079);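 further: GloSensor cAMP luminescence in HEK-293 GP2 cells expressing human PTHR1 with IBMX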
Summary of the method: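 Compounds were tested across a qHTS titration. PTHR1-expressing GP2 cells report cAMP rises via GloSensor luminescence after 1 hr compound exposure at 37C with IBMX present.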

T1 sequence (P78324 whole entry, looked up): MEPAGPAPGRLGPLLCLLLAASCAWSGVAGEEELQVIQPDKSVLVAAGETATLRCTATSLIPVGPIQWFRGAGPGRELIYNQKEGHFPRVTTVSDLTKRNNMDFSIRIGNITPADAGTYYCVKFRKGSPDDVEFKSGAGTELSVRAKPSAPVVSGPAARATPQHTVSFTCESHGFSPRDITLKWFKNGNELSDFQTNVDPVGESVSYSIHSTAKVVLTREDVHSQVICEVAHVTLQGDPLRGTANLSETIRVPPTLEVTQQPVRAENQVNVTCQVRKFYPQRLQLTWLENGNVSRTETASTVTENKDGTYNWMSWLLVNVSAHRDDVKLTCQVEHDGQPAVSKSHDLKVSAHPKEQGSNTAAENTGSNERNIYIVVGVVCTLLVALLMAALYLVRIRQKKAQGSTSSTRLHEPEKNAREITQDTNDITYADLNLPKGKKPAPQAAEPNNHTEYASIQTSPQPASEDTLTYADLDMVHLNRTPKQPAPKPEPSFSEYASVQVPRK
T1 sequence (Q08722 whole entry, looked up): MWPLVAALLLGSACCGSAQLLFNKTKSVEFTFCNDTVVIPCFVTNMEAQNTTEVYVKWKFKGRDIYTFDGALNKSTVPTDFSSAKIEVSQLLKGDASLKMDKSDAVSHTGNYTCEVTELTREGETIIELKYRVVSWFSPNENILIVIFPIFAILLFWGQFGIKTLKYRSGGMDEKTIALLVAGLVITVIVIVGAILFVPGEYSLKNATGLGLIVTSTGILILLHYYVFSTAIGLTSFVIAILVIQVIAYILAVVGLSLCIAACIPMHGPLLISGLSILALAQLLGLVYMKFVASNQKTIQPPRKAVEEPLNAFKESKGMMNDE
Sequence of Parathyroid hormone/parathyroid hormone-related peptide receptor (Homo sapiens) (Q03431 whole entry, looked up): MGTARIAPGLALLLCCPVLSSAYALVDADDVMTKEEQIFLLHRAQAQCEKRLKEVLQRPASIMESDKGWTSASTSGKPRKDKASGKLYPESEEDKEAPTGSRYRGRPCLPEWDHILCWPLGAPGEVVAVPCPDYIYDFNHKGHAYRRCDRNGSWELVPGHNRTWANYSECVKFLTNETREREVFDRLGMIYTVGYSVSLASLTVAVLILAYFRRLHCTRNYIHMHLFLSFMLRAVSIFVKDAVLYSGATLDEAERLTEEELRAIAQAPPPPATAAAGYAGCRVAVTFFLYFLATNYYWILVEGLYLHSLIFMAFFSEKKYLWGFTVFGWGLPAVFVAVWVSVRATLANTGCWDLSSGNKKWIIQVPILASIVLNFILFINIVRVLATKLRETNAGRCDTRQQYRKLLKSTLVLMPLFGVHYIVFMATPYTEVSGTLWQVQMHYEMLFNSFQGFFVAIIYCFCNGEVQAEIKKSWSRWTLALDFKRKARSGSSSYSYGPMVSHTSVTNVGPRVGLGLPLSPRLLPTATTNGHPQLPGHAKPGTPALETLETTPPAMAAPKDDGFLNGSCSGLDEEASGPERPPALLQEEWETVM

SMILES | Potency [1] | outcome [2] | Potency [3] | Potency [4] | Potency [5] | Potency [6] | Potency [7] | Potency [8] | Potency [9] | outcome [10] | outcome [11] | Potency [12] | outcome [13]
CCN1CCN(c2cc(-c3ccc(F)cc3)c3c(n2)CCCCCC3)CC1 | inactive | inactive | inactive | inactive | inactive | inactive | inactive | – | – | – | – | – | –
O=C1c2ccccc2CCc2ccccc21 | inactive | inactive | inactive | inactive | inactive | inactive | inactive | inactive | – | – | – | – | –
COC(=O)[C@H]1[C@H]2C[C@@H]3c4[nH]c5cc(OC)ccc5c4CCN3C[C@H]2C[C@@H](OC(=O)/C=C/c2ccc(O)c(OC)c2)[C@@H]1OC | inactive | inactive | inactive | inactive | inactive | – | 5.96 µM (active) | – | – | – | – | – | –
O=C1CC2(CCCC2)CC(=O)N1CCNCC1COc2ccccc2O1 (stereo not given) | inactive | inactive | inactive | inactive | – | inactive | inactive | inactive | inactive | – | – | – | –
COc1cc2nc(Cl)nc(N)c2cc1OC | inactive | inactive | inactive | inactive | inactive | – | – | inactive | – | – | – | – | –
CCC(C(=O)OCCN1CCOC(c2ccccc2)C1C)c1ccccc1 (stereo not given) | inactive | inactive | inactive | inactive | inactive | inactive | inactive | inactive | – | – | – | – | –
CC(C)NCCCC1(C(N)=O)c2ccccc2-c2ccccc21 | inactive | inactive | inactive | inactive | – | inactive | inactive | inactive | inactive | – | – | – | –
N#CSCC(=O)O | inactive | inactive | inactive | – | inactive | inactive | inactive | inactive | inactive | – | – | – | –
Cc1ccc(Cl)c(OCC(O)CNC(C)(C)C)c1 (stereo not given) | inactive | inactive | inactive | – | inactive | inactive | inactive | inactive | inactive | – | – | – | –
CCOC(=O)Oc1ccc(CCNC(=O)[C@H](CCSC)NC(C)=O)cc1OC(=O)OCC | inactive | inactive | inactive | – | inactive | inactive | inactive | inactive | inactive | – | – | – | –
CC(=O)O[C@H]1CC[C@@]2(C)C(=CC[C@@H]3[C@@H]2CC[C@]2(C)C(C(C)=O)=CC[C@@H]32)C1 | inactive | inactive | inactive | – | inactive | inactive | inactive | inactive | inactive | – | – | – | –
CC(C)N(CCC(=O)c1ccc2ccccc2c1)Cc1ccccc1 | inactive | inactive | – | – | – | – | – | – | – | inactive | inactive | inactive | inactive
Cc1sccc1Br | inactive | inactive | inactive | inactive | – | – | – | inactive | inactive | – | – | – | –
